Tgondii IFNg = blocks Toxoplasma gondii growth in the presence of IFN-gamma; Toxoplasma gondii growth in IFN-gamma-treated host cells; hits give low values; activity change, negative = inhibition, % (concentration not given with the values); actives 3.8% (n = 69,000); AID 1259416; in the data active = activity change below about -70%, passing the limit was not always enough;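 note: host cells are HeLa cells infected with Toxoplasma gondii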
Hits are given with their value; i = inactive. Shown is part of a subset that was picked to be rich in hits.

SMILES	Tgondii IFNg
CCN1c2cc(C)ccc2-n2cccc2C12CCN(C(=O)NCc1ccco1)CC2	i
CCc1cc(C(=O)NCc2cccnc2Oc2c(C)cccc2C)on1	i
CCN1c2cc(C)ccc2-n2cccc2C12CCN(S(=O)(=O)c1ccc(C)c(C)c1)CC2	-111.9
COc1cccc(-n2c(=O)c(C(=O)NCc3ccc(F)cc3F)c(O)c3cccnc32)c1	i
Cc1oc(-c2cccc(Cl)c2)nc1CN(C)S(=O)(=O)c1ccc(F)cc1	i
CN1CCNC(=O)C12CCN(C(=O)C[C@@H]1C[C@@H]3C=C[C@H]1C3)CC2	i
Cc1ccccc1C1(O)CCN(C(=O)c2cc3c([nH]c2=O)CCCCC3)CC1	i
Cc1ccc(NC(=O)c2nnn(Cc3nc(-c4ccc(OC(C)C)cc4)oc3C)c2C)c(C)c1	-97.9
CN(C)C(=O)N1CCC(c2cc3c(ncn3C)c(NCc3ccccc3)n2)CC1	i
CCn1cc(C(CNC(=O)Nc2ccc(OC)cc2OC)c2cccnc2)c2ccccc21 (stereo not given)	i
Cc1ccc(-c2nc(Cn3nnc(-c4nc(-c5ccc(OCC(C)C)cc5)no4)c3C)c(C)o2)cc1	i
COc1ccc(-c2nc(C(=O)NC(C)CN3CCOCC3)cs2)cc1 (stereo not given)	i
Cc1ccc(C2(O)CCN(C(=O)c3n[nH]c4c3CN(C)CC4)CC2)nc1	i
Cc1ccc2[nH]c(=O)c(Cc3ccccc3)c(O)c2c1	i
N#Cc1ccc(-c2ccc([C@@H]3[C@@H]4CN(Cc5cocn5)C[C@H]3N4)cc2)cc1	i
O=c1cc2nn[nH]n2nc1-c1ccccc1	i
O=C(Nc1cccc(F)c1)N1CC(C(=O)N2CCOCC2)C2(CCOCC2)C1 (stereo not given)	i
CC(O)Cc1cn(CC2CCN(C(=O)C3CCCCCC3)CC2)nn1 (stereo not given)	i
CC(=O)Cc1nsc(NC(=O)C(C)(C)Oc2ccc(Cl)cc2)n1	i
COCC1(C(=O)N2CCOC(c3ccc(F)cc3)C2)CCC1 (stereo not given)	i
O=C(Nc1ccc(Br)cc1)C1CC(c2c(F)cccc2Cl)=NO1 (stereo not given)	i
COC[C@H]1CCCN1C(=O)CC(=O)Nc1cc(C)cc(C)c1	i
CN1CCC(Cc2noc(-c3ccnc(-n4cnnc4)c3)n2)CC1	i
C[C@H](CO)N1C[C@H](C)[C@H](CN(C)Cc2cccc(C(F)(F)F)c2)OCc2cnnn2CCCC1=O	i
COc1cccc(NC2COC3(CCN(C(=O)c4ccc(N(C)C)cc4)CC3)C2)c1 (stereo not given)	i
SMILES	Tgondii IFNg
COc1ccc(S(=O)(=O)Nc2ccc3c(c2)C(=O)N([C@@H](C)CO)C[C@@H](C)[C@@H](CN(C)Cc2ccc(C(F)(F)F)cc2)OCCCC[C@@H](C)O3)cc1	-109.0
COCCN(C)C(=O)c1ccc2nnc3ncn(-c4ccccc4)c3c2c1	i
CC(Cc1cnccn1)NC(=O)c1cn(C/C=C/c2ccccc2)nn1 (stereo not given)	i
COc1cc2ncn(-c3cc(OCc4ccccc4C(F)(F)F)c(C(N)=O)s3)c2cc1OC	-87.9
O=c1oc2ccccc2c2c1C(c1ccc3c(c1)OCO3)Nc1ccc3ccccc3c1-2 (stereo not given)	i
CC1CCN(c2ccc(C(C)NC(=O)c3ccc4oc(=O)n(C)c4c3)cc2)CC1 (stereo not given)	i
Cc1cnc(CNC(=O)[C@H]2CO[C@@H]3CCNC[C@@H]3C2)cn1	i
COc1ccc2c(c1)N(C[C@H](C)CN(C)C)c1ccccc1S2	i
Cc1cnc(N2CCC3(CC2)CN(c2ccsc2)C(=O)CO3)nc1	i
CCn1c(=N)n(CC(=O)O)c2ccccc21	i
CCCN(Cc1cccc(Cl)c1)C(=O)[C@@H](N)[C@@H](C)CC	i
CN1C(=O)c2cc(NC(=O)Cc3cccs3)ccc2OC[C@@H]2O[C@H](CC(=O)NCc3ccc(-c4ccccc4)cc3)CC[C@H]21	i
Cc1n[nH]c(C)c1N=Nc1cc(Cl)cc(Cl)c1	-92
Cc1cc(C)cc(NC(=O)CC(=O)N[C@@H]2C[C@H]3C(=O)N(C)CC(=O)N3C2)c1	i
CCC(CC)n1nc(C)cc1NC(=O)c1cccc2c1OCCO2	i
Cc1cc(C)c(NC(=O)c2nc(Nc3ccccc3)c3ccccc3n2)c(C)c1	-78
COc1cccc(-c2ccc3c(c2)O[C@H](CN(C)Cc2cccnc2)[C@@H](C)CN([C@@H](C)CO)S3(=O)=O)c1	i
Cc1ccc(=O)n(CC(=O)N2CCC(c3cc(=O)n4[nH]c(C(C)(C)C)cc4n3)C2)n1 (stereo not given)	i
CC(C)CN1C(=O)CCc2cc(NC(=O)c3ccc4c(c3)OCO4)ccc21	-77
CC(C)C(NC(=O)c1ccccc1F)c1cc(=O)[nH]c(-c2cccnc2)n1 (stereo not given)	i
COc1ccc(S(=O)(=O)Nc2ccc3c(c2)C(=O)N([C@H](C)CO)C[C@H](C)[C@H](CN(C)Cc2ccc(C(F)(F)F)cc2)OCCCC[C@@H](C)O3)cc1	i
CCN(CC)Cc1ccc2cc(COC(=O)Nc3ccc(C(=O)NO)cc3)ccc2c1	-83.0
CCCCN(C)C(=O)c1cc(-c2cnc(N3CCOCC3)nc2)cn1CC1CC1	i
CC(C)c1noc(-c2cc(=O)n(CC(=O)Nc3cccc(C#N)c3)c3ccccc23)n1	i
CC(C)c1ccc(NC(=O)C2CC(=O)N(CCc3c[nH]c4ccc(F)cc34)C2)cc1 (stereo not given)	-80.8
SMILES	Tgondii IFNg
COc1cccc(OC)c1C(=O)NCCc1sc(-c2cccc(F)c2)nc1C	i
Cc1oc(-c2cccc(Cl)c2)nc1Cn1c(=O)cc(C(=O)N2CCCCC2)c2ccccc21	i
Cc1ncnc2c1CCN(CC1CCC1)CC2	i
Cc1ccc(CN2CCC3OCCN(c4cccnc4)C3CC2)s1 (stereo not given)	i
COc1cc(Cl)c(NC(=O)c2nc(Nc3ccc(C)cc3)c3ccccc3n2)c(OC)c1	i
CCCN1C(=O)CCc2cc(NC(=O)c3ccc(Cl)s3)ccc21	-89.7
CC(C)c1cc(N2CCOC(C(F)(F)F)C2)nc(C(F)(F)F)n1 (stereo not given)	-81
CCC/C=C/c1ncccc1C(=O)N1CCCC1	i
CCN(CC)c1cc(-c2cccc(O)c2)nc(N)n1	i
Cc1oc(-c2ccc(C(=O)NCc3cccc(F)c3)cc2)nc1CN1CCc2ccccc21	i
CC(=O)N1CCC(N2CCC3(CCCN(C(=O)OCC(C)(C)C)C3)C2)CC1 (stereo not given)	i
COc1ccc(NC(=O)N2CCN3CCN(C)CC3C2)cc1Cl (stereo not given)	i
COc1cccc(S(=O)(=O)Nc2ccc3c(c2)CCC(=O)N3CC(C)C)c1	i
CCCN(CCC)S(=O)(=O)c1ccc(C(=O)ON=C2C3CC4CC(C3)CC2C4)cc1	-79.2
Cc1nn(C)c(C)c1-c1ccnc(NCCN2CCN(C(C)C)CC2)n1	i
O=C(c1cc2cccnc2n(Cc2ccc(F)cc2)c1=O)N(Cc1ccccc1)c1ccccc1	i
Cc1ccc(S(=O)(=O)Nc2ccc3c(c2)C(=O)N([C@H](C)CO)C[C@H](C)[C@@H](CN(C)Cc2ccc(C(F)(F)F)cc2)O3)cc1	i
CC1CCN(Cc2nc3ccccc3n2C)CC1	i
CN1CCN(CCC(=O)N2CCN(c3nsc4ccccc34)CC2)CC1	i
Cc1nc2nc(NC(=O)CCc3ccccc3)[nH]n2c(=O)c1C	i
CC(C)(C)c1nnc(NC(=O)C2CC(=O)N(CCc3c[nH]c4ccc(F)cc34)C2)s1 (stereo not given)	i
COc1cccc(S(=O)(=O)N(C)C[C@H]2OCc3ccccc3-c3c(n(C)c4ccccc34)C(=O)N([C@@H](C)CO)C[C@H]2C)c1	-72
Fc1ccc(C(CCCN2CCN3CCCCC3C2)c2ccc(F)cc2)cc1 (stereo not given)	i
CC(C)S(=O)(=O)N1C[C@@H]2c3ccccc3CN[C@@H]2C1	i
COc1cccc(-n2c(=O)c(C(=O)NCc3cc(F)cc(F)c3)c(O)c3cccnc32)c1	-101.3
CCOC(=O)c1ccc(NC(=O)NCC(c2cccnc2)c2cn(C)c3ccccc23)cc1 (stereo not given)	i
Cc1cccc(-c2nnc(-c3nc(NCCCN4CCCC4=O)c4ccccc4n3)o2)c1	i
Cc1cc(OCc2nc3ccccc3[nH]2)ccc1C(C)C	-87
